In PubChem BioAssay (Tox21):
Results filed as inconclusive are left out. The source made the active and inactive calls. Unless noted, calls follow the shape of the dose curve; as a rule, active = well fitted curve in the direction sought with a large enough effect in the repeat runs; inconclusive = weak or mixed curves; inactive = no such curve, though single readings can be large; an effect the other way counts as inactive or inconclusive.

Columns and labels:
[1] = qHTS assay to identify small molecule agonists of the sonic hedgehog signaling (Shh) pathway (AID 1259368; calls by dose curve;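 also: NIH/3T3-derived 3T3Gli1-Luc cells carrying a stable Gli1-driven firefly luciferase reporter; series mostly up to about 92 µM; nearly all actives have a fitted effect of over 15% in size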)
How it was run: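 Read-out: firefly luciferase luminescence from a Gli1 response element reporter stably integrated in NIH/3T3-derived 3T3Gli1-Luc cells, measured 30 min at room temperature after reagent addition. Compound exposure lasted 24 hr at 37 C, 5% CO2.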

[2] = qHTS assay to identify small molecule antagonists of the sonic hedgehog signaling (Shh) pathway (AID 1259369; calls by dose curve; also: nearly all actives have a fitted effect of over 45% in size; also: potency is read from the fitted curve at half-maximal effect)
How it was run: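 Luminescence readout: firefly Luc under Gli1 response element in 3T3Gli1-Luc cells (NIH/3T3 clone). Antagonist mode, stimulation by conditioned medium; compound exposure 24hr at 37 C, 5% CO2.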

[3] = target: Estrogen receptor beta (Homo sapiens) (UniProt Q92731); test: qHTS assay to identify small molecule agonists of the estrogen receptor beta (ER-beta) signaling pathway (AID 1259377; active = well fitted activation curve with a large enough effect in the signal ratio in the repeat runs, not every such curve was filed as active; the % refers to the signal ratio)
Estrogen receptor beta (Homo sapiens), sequence (Q92731 whole entry, looked up): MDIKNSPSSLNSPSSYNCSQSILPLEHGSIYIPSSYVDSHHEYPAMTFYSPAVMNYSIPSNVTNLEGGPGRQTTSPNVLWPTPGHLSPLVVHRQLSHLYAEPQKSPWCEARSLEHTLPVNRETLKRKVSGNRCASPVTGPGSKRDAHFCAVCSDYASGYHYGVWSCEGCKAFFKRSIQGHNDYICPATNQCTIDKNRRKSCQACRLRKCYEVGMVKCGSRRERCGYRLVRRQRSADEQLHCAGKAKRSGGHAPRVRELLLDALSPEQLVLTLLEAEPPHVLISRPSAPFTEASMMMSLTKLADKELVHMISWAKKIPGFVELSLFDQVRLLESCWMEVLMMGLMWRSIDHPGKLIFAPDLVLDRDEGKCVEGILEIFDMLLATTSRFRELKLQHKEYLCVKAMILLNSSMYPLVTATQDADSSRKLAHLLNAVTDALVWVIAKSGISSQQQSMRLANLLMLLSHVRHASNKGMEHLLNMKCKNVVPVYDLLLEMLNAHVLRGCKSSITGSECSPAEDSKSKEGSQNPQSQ
How it was run: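 Read-out: beta-lactamase FRET fluorescence. Cell line: ER-beta-UAS-bla HEK293T in 2% charcoal-stripped FBS. Exposure: 16 hr at 37C. Substrate step: 2 h at room temperature.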

[4] = qHTS assay to identify small molecule agonists of the androgen receptor (AR) signaling pathway in the presence of an antagonist - cell viability counter screen (AID 1259379); also: nearly all actives have a fitted effect of over 25% in size; also: potency is read from the fitted curve at half-maximal effect
How it was run: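 Viability counter screen: CellTiter-Fluor fluorescence, measured in the same wells as the luciferase read-out. MDA-kb2 cells, 3,000/well, with nilutamide at 3.0uM final and compounds at 15 concentrations, 16 hr at 37C, 0% CO2.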

[5] = qHTS assay to identify small molecule agonists of the estrogen receptor beta (ER-beta) signaling pathway - cell viability counter screen (AID 1259380); also: nearly all actives have a fitted effect of over 30% in size; also: potency is read from the fitted curve at half-maximal effect
How it was run: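 Luminescence read-out (CellTiter-Glo, 30 min, room temp) taken in the same wells as the beta-lactamase reporter assay; ER-beta-UAS-bla HEK293T cells exposed to DMSO-dissolved compounds for 16 hr at 37C in 2% charcoal-stripped FBS medium.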

[6] = qHTS assay to identify small molecule antagonists of the estrogen receptor beta (ER-beta) signaling pathway - cell viability counter screen (AID 1259382); also: series mostly up to about 92 µM; nearly all actives have a fitted effect of over 55% in size
How it was run: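 Luminescent ATP read-out (CellTiter-Glo, 30 min, RT) taken in the same wells as the bla reporter assay. HEK293T ER-beta-UAS-bla cells in 2% charcoal-stripped FBS were exposed to compounds with 1nM E2 for 16 hr at 37C.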

[7] = target: Estrogen receptor (Homo sapiens) (UniProt P03372); test: qHTS assay to identify small molecule agonists of the estrogen receptor alpha (ER-alpha) signaling pathway in the presence of an antagonist (AID 1259383; calls by dose curve; also: top concentration of the series differs between compounds; nearly all actives have a fitted effect of over 15% in size)
Estrogen receptor (Homo sapiens), sequence (P03372 whole entry, looked up): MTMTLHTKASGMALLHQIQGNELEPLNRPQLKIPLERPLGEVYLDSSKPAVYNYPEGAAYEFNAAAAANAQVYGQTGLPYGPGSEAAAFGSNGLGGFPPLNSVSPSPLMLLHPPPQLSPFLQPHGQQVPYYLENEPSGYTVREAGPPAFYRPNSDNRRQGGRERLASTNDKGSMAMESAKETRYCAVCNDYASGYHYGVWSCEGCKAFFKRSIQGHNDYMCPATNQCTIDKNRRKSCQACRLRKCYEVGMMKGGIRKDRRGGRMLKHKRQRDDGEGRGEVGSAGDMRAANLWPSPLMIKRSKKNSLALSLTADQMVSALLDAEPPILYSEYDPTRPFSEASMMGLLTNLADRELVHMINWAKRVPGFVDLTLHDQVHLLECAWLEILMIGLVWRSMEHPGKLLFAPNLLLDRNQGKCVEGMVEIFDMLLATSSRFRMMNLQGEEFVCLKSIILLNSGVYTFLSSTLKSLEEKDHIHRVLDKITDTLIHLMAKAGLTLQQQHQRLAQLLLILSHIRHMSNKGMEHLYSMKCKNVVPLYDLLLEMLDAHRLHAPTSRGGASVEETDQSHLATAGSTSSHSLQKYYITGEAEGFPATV
How it was run: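 Luciferase luminescence (ONE-Glo, 30min at room temperature) measured in VM7Luc4E2 cells after 22hr compound exposure at 15 concentrations, with 10.0nM ICI-182,780 final present; cells express endogenous ER-alpha and carry four EREs upstream of luciferase.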

[8] = target: Progesterone receptor (Homo sapiens) (UniProt P06401); test: qHTS assay to identify small molecule agonists of the progesterone receptor (PR) signaling pathway (AID 1346784; calls by dose curve; also: nearly all actives have a fitted effect of over 30% in size)
Progesterone receptor (Homo sapiens), sequence (P06401 whole entry, looked up): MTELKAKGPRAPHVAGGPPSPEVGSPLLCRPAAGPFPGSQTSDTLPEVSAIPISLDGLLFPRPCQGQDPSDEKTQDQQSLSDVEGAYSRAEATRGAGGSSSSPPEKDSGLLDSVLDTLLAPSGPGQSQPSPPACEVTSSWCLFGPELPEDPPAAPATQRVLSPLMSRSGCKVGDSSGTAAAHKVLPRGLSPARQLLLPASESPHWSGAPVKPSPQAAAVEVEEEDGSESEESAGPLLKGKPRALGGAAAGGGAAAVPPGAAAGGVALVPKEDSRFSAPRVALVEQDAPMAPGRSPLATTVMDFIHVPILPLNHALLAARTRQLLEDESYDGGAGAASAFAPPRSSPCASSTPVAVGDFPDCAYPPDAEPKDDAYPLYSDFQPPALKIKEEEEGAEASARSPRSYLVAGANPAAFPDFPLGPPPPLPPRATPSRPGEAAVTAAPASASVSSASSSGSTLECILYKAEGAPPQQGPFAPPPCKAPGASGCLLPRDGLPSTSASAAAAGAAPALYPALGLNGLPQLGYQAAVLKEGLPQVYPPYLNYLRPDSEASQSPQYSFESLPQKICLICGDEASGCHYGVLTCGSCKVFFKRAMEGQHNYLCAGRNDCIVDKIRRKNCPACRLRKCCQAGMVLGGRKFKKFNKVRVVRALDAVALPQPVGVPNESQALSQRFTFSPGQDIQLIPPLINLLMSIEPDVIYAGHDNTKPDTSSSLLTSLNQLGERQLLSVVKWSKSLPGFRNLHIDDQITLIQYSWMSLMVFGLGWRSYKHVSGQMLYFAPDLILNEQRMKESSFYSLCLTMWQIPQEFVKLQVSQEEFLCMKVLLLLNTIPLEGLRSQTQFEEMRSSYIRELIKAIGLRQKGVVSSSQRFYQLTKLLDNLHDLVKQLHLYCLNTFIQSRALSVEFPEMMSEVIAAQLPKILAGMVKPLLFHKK
How it was run: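 Compounds were tested for PR agonism in HEK 293T cells bearing a beta-lactamase gene under UAS control. Treatment lasted 16 hr at 37C; signal came from fluorescence of a FRET substrate.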

[9] = target: Progesterone receptor (Homo sapiens) (UniProt P06401); test: qHTS assay to identify small molecule antagonists of the progesterone receptor (PR) signaling pathway (AID 1346795; active = well fitted inhibition curve with a large enough effect in the signal ratio in the repeat runs, not every such curve was filed as active; the % refers to the signal ratio; also: potency is read from the fitted curve at half-maximal effect)
How it was run: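 In HEK293T cells bearing the PR-UAS-bla reporter, compound effects on promegestone-driven (1 nM) beta-lactamase expression are assessed after 16 hr using a fluorescent FRET substrate incubated 2 hr at room temperature.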

[10] = qHTS assay to identify small molecule antagonists of the TGF-beta/Smad signaling pathway - cell viability counter screen (AID 1346824); also: nearly all actives have a fitted effect of over 50% in size; also: potency is read from the fitted curve at half-maximal effect
How it was run: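 SBE-bla HEK 293T cells, incubated overnight, then compound plus 0.25 ng/mL TGF-beta1 (stock added) for 5 hr at 37 C. Viability was read in the same wells by CellTiter-Glo luminescence after 30 min at room temperature.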

[11] = qHTS assay to identify small molecule agonists of the TGF-beta/Smad signaling pathway - cell viability counter screen (AID 1346829); also: nearly all actives have a fitted effect of over 45% in size; also: potency is read from the fitted curve at half-maximal effect
How it was run: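 Cytotoxicity counter screen: CellTiter-Glo luminescence (30 min, room temperature) measured in the SBE-bla HEK 293T reporter wells after 5 hr compound treatment at 37 C and the 2 hr substrate step.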

[12] = qHTS assay to identify small molecule agonists of the TGF-beta/Smad signaling pathway (AID 1346859; active = well fitted activation curve with a large enough effect in the signal ratio in the repeat runs, not every such curve was filed as active; the % refers to the signal ratio; also: series mostly up to about 77 µM)
How it was run: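 Each well held 4,000 SBE-bla HEK 293T cells incubated overnight before compound addition; 5 hr later the cleavable FRET substrate went on for 2 hr at room temperature, and fluorescence was read at two emissions.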

[13] = target: Thyrotropin-releasing hormone receptor (Homo sapiens) (UniProt P34981); test: qHTS assay to identify small molecule antagonists of the thyrotropin-releasing hormone receptor (TRHR) signaling pathway (AID 1346877; active = well fitted inhibition curve with a large enough effect in the repeat runs, not every such curve was filed as active; also: series mostly up to about 51 µM)
Thyrotropin-releasing hormone receptor (Homo sapiens), sequence (P34981 whole entry, looked up): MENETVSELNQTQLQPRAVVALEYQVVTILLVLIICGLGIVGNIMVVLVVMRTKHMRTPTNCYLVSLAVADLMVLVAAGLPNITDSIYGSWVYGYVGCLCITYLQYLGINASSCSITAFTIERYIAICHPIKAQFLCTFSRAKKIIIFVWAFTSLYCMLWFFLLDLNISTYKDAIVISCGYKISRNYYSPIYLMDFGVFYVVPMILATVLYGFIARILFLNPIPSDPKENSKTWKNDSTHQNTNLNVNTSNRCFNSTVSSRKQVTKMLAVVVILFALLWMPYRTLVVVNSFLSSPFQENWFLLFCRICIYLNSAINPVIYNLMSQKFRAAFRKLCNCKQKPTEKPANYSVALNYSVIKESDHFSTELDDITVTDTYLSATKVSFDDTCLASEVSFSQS
How it was run: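 HEK293/TRHR cells, 18 h, 37 °C; Ca2+ dye 2 h; cpd 5 min RT; TRH 1 nM final; fluorescence read 3 min, 1 s intervals; 15 concs, triplicate.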

[14] = target: Estrogen receptor beta (Homo sapiens) (UniProt Q92731); test: qHTS assay to identify small molecule antagonists of the estrogen receptor beta (ER-beta) signaling pathway (AID 1259378; active = well fitted inhibition curve with a large enough effect in the signal ratio in the repeat runs, not every such curve was filed as active; the % refers to the signal ratio; also: potency is read from the fitted curve at half-maximal effect)
How it was run: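 ER-beta-UAS-bla HEK293T cells in 2% charcoal-stripped FBS medium treated with compound plus 1nM final 17-beta-estradiol for 16 hr at 37C. Beta-lactamase reporter read by FRET substrate fluorescence after 2 hours at room temperature.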

[15] = qHTS assay to identify small molecule agonists or antagonists of the thyroid stimulating hormone receptor (TSHR) signaling pathway - wild type cell line counter screen (AID 1259384; calls by dose curve)
How it was run: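 Wild-type Hek293 cells, 800/well, 18 h at 37C, then compound with Ro20-1724 for 30 min RT. cAMP by HTRF (cAMP-d2/anti-cAMP cryptate), 1 h RT, fluorescence read. 15 concentrations, triplicates.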

[16] = target: Thyrotropin receptor (Homo sapiens) (UniProt P16473); test: qHTS assay to identify small molecule antagonists of the thyroid stimulating hormone receptor (TSHR) signaling pathway (AID 1259385; calls by dose curve; also: nearly all actives have a fitted effect of over 20% in size)
Thyrotropin receptor (Homo sapiens), sequence (P16473 whole entry, looked up): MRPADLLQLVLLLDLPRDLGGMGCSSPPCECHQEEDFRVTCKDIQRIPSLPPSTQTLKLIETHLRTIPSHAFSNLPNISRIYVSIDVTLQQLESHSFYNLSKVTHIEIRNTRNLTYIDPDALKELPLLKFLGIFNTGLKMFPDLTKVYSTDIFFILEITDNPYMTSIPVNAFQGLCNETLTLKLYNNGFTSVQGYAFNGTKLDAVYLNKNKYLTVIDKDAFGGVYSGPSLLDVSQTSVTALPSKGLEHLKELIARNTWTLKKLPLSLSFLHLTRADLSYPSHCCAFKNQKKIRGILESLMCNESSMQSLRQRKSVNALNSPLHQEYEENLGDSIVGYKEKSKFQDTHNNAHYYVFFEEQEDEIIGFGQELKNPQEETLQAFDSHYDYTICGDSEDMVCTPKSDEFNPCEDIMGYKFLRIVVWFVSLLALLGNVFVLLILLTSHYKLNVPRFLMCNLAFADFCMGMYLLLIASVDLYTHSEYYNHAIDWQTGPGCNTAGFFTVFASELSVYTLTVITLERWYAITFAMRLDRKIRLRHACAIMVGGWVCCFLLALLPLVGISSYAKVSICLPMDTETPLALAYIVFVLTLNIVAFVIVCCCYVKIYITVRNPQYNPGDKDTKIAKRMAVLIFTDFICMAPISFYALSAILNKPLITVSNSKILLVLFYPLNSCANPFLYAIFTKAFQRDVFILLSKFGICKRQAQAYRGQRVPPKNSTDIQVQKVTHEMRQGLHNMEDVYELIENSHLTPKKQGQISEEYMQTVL
How it was run: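 TSHR-HEK293 cells (800/well) plated 18 h, then compounds with Ro20-1724 and TSH at 1.5 ng/mL final, 30 min at room temperature. cAMP quantified by HTRF (cAMP-d2/anti-cAMP-cryptate, 1 h); 15 concentrations in triplicate.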

[17] = qHTS assay to identify small molecule agonists of the estrogen receptor alpha (ER-alpha) signaling pathway in the presence of an antagonist - cell viability counter screen (AID 1259386);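 also: cells exposed to compounds for 22 h at 37 °C before the viability read; nearly all actives have a fitted effect of over 30% in size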; also: potency is read from the fitted curve at half-maximal effect
How it was run: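 Read-out: CellTiter-Fluor fluorescence after 1hr reagent incubation, measured in the same wells as the luciferase readout. VM7Luc4E2 cells were exposed to 15 compound concentrations with 10.0nM ICI-182,780 for 22hr at 37C.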

[18] = qHTS assay to identify small molecule antagonists of the progesterone receptor (PR) signaling pathway - cell viability counter screen (AID 1346798); also: series mostly up to about 92 µM; nearly all actives have a fitted effect of over 50% in size
How it was run: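 Following a 4 hr attachment, PR-UAS-bla HEK293T cells in charcoal-stripped FBS medium were exposed to compounds with R5020 for 16 hr; CellTiter-Glo was added and luminescence read after 30 min at room temperature.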

[19] = qHTS assay to identify small molecule agonists of the progesterone receptor (PR) signaling pathway - cell viability counter screen (AID 1346799; calls by dose curve; also: nearly all actives have a fitted effect of over 45% in size)
How it was run: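 Here, 3,000 PR-UAS-bla HEK293T cells per well were treated with compounds for 16 hr after a 6 hr preincubation at 37C and 5% CO2; cell viability is the CellTiter-Glo luminescence signal.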

Measured: Potency

COCC(C)N(C(=O)CCl)c1c(C)csc1C (stereo not drawn)
active: [2] 30.6 µM | [9] 54.5 µM
not listed: [14] | [15] | [16] | [17] | [18] | [19]
inactive: all other assays above

O=[Se]=O
active: [4] 9.62 µM | [17] 21.5 µM | [10] 9.7 µM | [11] 4.86 µM
not listed: [6] | [9] | [12] | [13]
inactive: all other assays above

CCOC(=O)CBr
not listed: [6] | [7] | [9]
inactive: all other assays above

C=CCOC(C)=O
active: [9] 1.91 µM
not listed: [12] | [14]
inactive: all other assays above

CC(=O)C(C)(C)C
not listed: [6] | [8] | [19]
inactive: all other assays above

c1ccc(C2CC2)c(OCC2=NCCN2)c1
not listed: [6] | [15]
inactive: all other assays above

CCCCC(O)(Cn1cncn1)c1ccc(Cl)cc1Cl (stereo not drawn)
active: [2] 19.3 µM | [14] 48.5 µM | [5] 68.5 µM | [9] 17.2 µM
not listed: [6] | [8] | [16] | [18] | [19]
inactive: all other assays above

COC(=O)C(Br)CBr (stereo not drawn)
not listed: [6] | [15] | [16] | [18]
inactive: all other assays above
